# Results reported in the supplement of paper PMC8728848.
# Shown is part of a subset that was picked to be rich in the strongest signals.
# B1: CVN-E41G (protein)
# chain: MHHHHHHENLYFQSGNFSQACYNSAIQGSVLTSTCIRTNGGYNTSSIDLNSVIANVDGSLKWQGSNFIETCRNTQLAGSSELAAECKTRAQQFVSTKINLDDHIAAIDGTLKYE
# Legend:
# Assay in all cases: glycan array binding signal (z-score within array); higher = stronger binding
# Details in all cases: glycan notation: IUPAC condensed, linker removed; mutation: E41A
# [1] = molecular target: Fuc(a1-2)Gal(b1-3)GalNAc(a1-3)[Fuc(a1-2)]Gal(b1-4)GlcNAc
# Outline: (§1)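 From the Consortium for Functional Glycomics database, 3228 arrays were curated, keeping only those whose protein sequence was available. Binding is given as a within-array Z-score averaged across arrays sharing a protein sequence and across linkers. Negative Z-scores can be read as non-binding.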
# [2] = molecular target: Fuc(a1-2)Gal(b1-4)GlcNAc(b1-2)Man
# Outline: as §1
# [3] = molecular target: Fuc(a1-2)Gal(b1-4)GlcNAc(b1-3)GalNAc
# Outline: as §1
# [4] = molecular target: Fuc(a1-2)[Gal(a1-3)]Gal(b1-4)[Fuc(a1-3)]Glc
# Outline: as §1
# [5] = molecular target: Fuc(a1-2)[GalNAc(a1-3)]Gal(b1-3)GlcNAc
# Outline: as §1
# [6] = molecular target: Fuc(a1-2)[GalNAc(a1-3)]Gal(b1-4)GlcNAc(b1-2)Man(a1-3)[Fuc(a1-2)[GalNAc(a1-3)]Gal(b1-4)GlcNAc(b1-2)Man(a1-6)]Man(b1-4)GlcNAc(b1-4)[Fuc(a1-6)]GlcNAc
# Outline: as §1
# [7] = molecular target: Fuc(a1-2)[GalNAc(a1-3)]Gal(b1-4)GlcNAc(b1-3)Gal(b1-4)GlcNAc(b1-3)Gal(b1-4)GlcNAc
# Outline: as §1
# [8] = molecular target: Fuc(a1-2)[GalNAc(a1-4)]Gal(b1-4)GlcNAc
# Outline: as §1
# [9] = molecular target: Fuc(a1-3)[Gal(b1-4)]GlcNAc
# Outline: as §1
# [10] = molecular target: Fuc(a1-3)[Gal3S(b1-4)]Glc
# Outline: as §1
# Gal(a1-2)Gal = molecular target: Gal(a1-2)Gal
# Outline: as §1
# Gal(a1-3)Gal(b1-3)GlcNAc = molecular target: Gal(a1-3)Gal(b1-3)GlcNAc
# Outline: as §1
# [11] = molecular target: Gal(a1-3)Gal(b1-3)[Fuc(a1-4)]GlcNAc(b1-2)Man(a1-3)[Gal(a1-3)Gal(b1-3)[Fuc(a1-4)]GlcNAc(b1-2)Man(a1-6)]Man(b1-4)GlcNAc(b1-4)GlcNAc
# Outline: as §1
# [12] = molecular target: Gal(a1-3)Gal(b1-4)[Fuc(a1-3)]GlcNAc
# Outline: as §1
# [13] = molecular target: Gal(a1-4)Gal(b1-4)GlcNAc(b1-2)Man(a1-3)[Gal(a1-4)Gal(b1-4)GlcNAc(b1-2)Man(a1-6)]Man(b1-4)GlcNAc(b1-4)GlcNAc
# Outline: as §1
# [14] = molecular target: Gal(b1-3)GalNAc(b1-3)Gal(a1-4)Gal(b1-4)Glc
# Outline: as §1
# [15] = molecular target: Gal(b1-3)GalNAc(b1-4)Gal(b1-4)Glc
# Outline: as §1
# [16] = molecular target: Gal(b1-3)GlcNAc(b1-2)Man(a1-3)[Gal(b1-3)GlcNAc(b1-2)Man(a1-6)]Man(b1-4)GlcNAc(b1-4)GlcNAc
# Outline: as §1
# [17] = molecular target: Gal(b1-3)GlcNAc(b1-6)Gal(b1-4)GlcNAc
# Outline: as §1
# [18] = molecular target: Gal(b1-4)GlcNAc(b1-2)Man(a1-3)[Gal(b1-4)GlcNAc(b1-2)Man(a1-6)]Man(b1-4)GlcNAc(b1-4)GlcNAc
# Outline: as §1
# [19] = molecular target: Gal(b1-4)GlcNAc(b1-2)Man(a1-3)[GlcNAc(b1-4)][Gal(b1-4)GlcNAc(b1-2)Man(a1-6)]Man(b1-4)GlcNAc(b1-4)GlcNAc
# Outline: as §1
# [20] = molecular target: Gal(b1-4)GlcNAc(b1-3)Gal(b1-4)GlcNAc(b1-2)[Gal(b1-4)GlcNAc(b1-3)Gal(b1-4)GlcNAc(b1-6)]Man(a1-6)[Gal(b1-4)GlcNAc(b1-3)Gal(b1-4)GlcNAc(b1-2)Man(a1-3)]Man(b1-4)GlcNAc(b1-4)GlcNAc
# Outline: as §1
# GalNAc(a1-3)Gal = molecular target: GalNAc(a1-3)Gal
# Outline: as §1
# GalNAc(a1-3)GalNAc = molecular target: GalNAc(a1-3)GalNAc
# Outline: as §1
# [21] = molecular target: GlcNAc(a1-4)Gal(b1-4)GlcNAc
# Outline: as §1
# [22] = molecular target: GlcNAc(b1-2)[GlcNAc(b1-4)]Man(a1-3)[GlcNAc(b1-4)][GlcNAc(b1-2)Man(a1-6)]Man(b1-4)GlcNAc(b1-4)GlcNAc
# Outline: as §1
# [23] = molecular target: GlcNAc(b1-3)Gal(b1-4)GlcNAc(b1-2)[GlcNAc(b1-3)Gal(b1-4)GlcNAc(b1-6)]Man(a1-6)[GlcNAc(b1-3)Gal(b1-4)GlcNAc(b1-2)Man(a1-3)]Man(b1-4)GlcNAc(b1-4)GlcNAc
# Outline: as §1
# [24] = molecular target: GlcNAc(b1-3)Gal(b1-4)GlcNAc(b1-3)Gal(b1-4)GlcNAc(b1-3)Gal(b1-4)GlcNAc(b1-3)Gal(b1-4)GlcNAc(b1-2)Man(a1-3)[GlcNAc(b1-3)Gal(b1-4)GlcNAc(b1-3)Gal(b1-4)GlcNAc(b1-3)Gal(b1-4)GlcNAc(b1-3)Gal(b1-4)GlcNAc(b1-2)Man(a1-6)]Man(b1-4)GlcNAc(b1-4)GlcNAc
# Outline: as §1
# [25] = molecular target: GlcNAc(b1-3)Gal(b1-4)GlcNAc(b1-3)Gal(b1-4)GlcNAc(b1-3)GalNAc
# Outline: as §1
# Kdn(a2-3)Gal(b1-4)Glc = molecular target: Kdn(a2-3)Gal(b1-4)Glc
# Outline: as §1
# [26] = molecular target: Man(a1-2)Man(a1-2)Man(a1-3)Man
# Outline: as §1
# [27] = molecular target: Man(a1-2)Man(a1-2)Man(a1-6)[Man(a1-3)]Man
# Outline: as §1
# Man(a1-2)Man(a1-3)Man = molecular target: Man(a1-2)Man(a1-3)Man
# Outline: as §1
# [28] = molecular target: Man(a1-2)Man(a1-3)[Man(a1-2)Man(a1-6)]Man
# Outline: as §1
# [29] = molecular target: Man(a1-2)Man(a1-3)[Man(a1-2)Man(a1-6)]Man(a1-6)[Man(a1-2)Man(a1-2)Man(a1-3)]Man
# Outline: as §1
# [30] = molecular target: Man(a1-2)Man(a1-3)[Man(a1-6)]Man(a1-6)[Man(a1-2)Man(a1-3)]Man(b1-4)GlcNAc(b1-4)GlcNAc
# Outline: as §1
# [31] = molecular target: Man(a1-2)Man(a1-6)[Man(a1-3)]Man(a1-6)[Man(a1-2)Man(a1-2)Man(a1-3)]Man
# Outline: as §1
# [32] = molecular target: Man(a1-2)Man(a1-6)[Man(a1-3)]Man(a1-6)[Man(a1-2)Man(a1-2)Man(a1-3)]Man(b1-4)GlcNAc(b1-4)GlcNAc
# Outline: as §1
# [33] = molecular target: Man(a1-3)[Man(a1-6)]Man(a1-6)[Man(a1-2)Man(a1-3)]Man(b1-4)GlcNAc(b1-4)GlcNAc
# Outline: as §1
# [34] = molecular target: Neu5Ac(a2-3)Gal(b1-3)GlcNAc(b1-2)Man(a1-3)[GlcNAc(b1-4)][Neu5Ac(a2-3)Gal(b1-3)GlcNAc(b1-2)Man(a1-6)]Man(b1-4)GlcNAc(b1-4)GlcNAc
# Outline: as §1
# [35] = molecular target: Neu5Ac(a2-3)Gal(b1-4)GlcNAc(b1-2)Man
# Outline: as §1
# [36] = molecular target: Neu5Ac(a2-3)Gal(b1-4)GlcNAc(b1-2)Man(a1-3)[GlcNAc(b1-4)][Neu5Ac(a2-3)Gal(b1-4)GlcNAc(b1-2)Man(a1-6)]Man(b1-4)GlcNAc(b1-4)GlcNAc
# Outline: as §1
# [37] = molecular target: Neu5Ac(a2-3)Gal(b1-4)GlcNAc(b1-2)[Neu5Ac(a2-3)Gal(b1-4)GlcNAc(b1-4)]Man(a1-3)[GlcNAc(b1-4)][Neu5Ac(a2-3)Gal(b1-4)GlcNAc(b1-2)[Neu5Ac(a2-3)Gal(b1-4)GlcNAc(b1-6)]Man(a1-6)]Man(b1-4)GlcNAc(b1-4)GlcNAc
# Outline: as §1
# [38] = molecular target: Neu5Ac(a2-3)Gal(b1-4)GlcNAc(b1-3)Gal(b1-4)GlcNAc(b1-3)[Neu5Ac(a2-3)Gal(b1-4)GlcNAc(b1-3)Gal(b1-4)GlcNAc(b1-6)]GalNAc
# Outline: as §1
# [39] = molecular target: Neu5Ac(a2-3)Gal6S(b1-4)[Fuc(a1-3)]GlcNAc
# Outline: as §1
# [40] = molecular target: Neu5Ac(a2-6)Gal(b1-4)GlcNAc(b1-2)Man(a1-3)[GlcNAc(b1-4)][Neu5Ac(a2-6)Gal(b1-4)GlcNAc(b1-2)Man(a1-6)]Man(b1-4)GlcNAc(b1-4)GlcNAc
# Outline: as §1
# [41] = molecular target: Neu5Ac(a2-6)Gal(b1-4)GlcNAc(b1-2)Man(a1-3)[Neu5Ac(a2-3)Gal(b1-4)GlcNAc(b1-2)Man(a1-6)]Man(b1-4)GlcNAc(b1-4)GlcNAc
# Outline: as §1
# [42] = molecular target: Neu5Ac(a2-6)Gal(b1-4)GlcNAc(b1-3)Gal(b1-4)GlcNAc(b1-3)Gal(b1-4)GlcNAc(b1-2)Man(a1-3)[Neu5Ac(a2-6)Gal(b1-4)GlcNAc(b1-3)Gal(b1-4)GlcNAc(b1-3)Gal(b1-4)GlcNAc(b1-2)Man(a1-6)]GalNAc
# Outline: as §1
# [43] = molecular target: Neu5Ac(a2-6)Gal(b1-4)GlcNAc(b1-3)Gal(b1-4)GlcNAc(b1-6)[Gal(b1-3)]GalNAc
# Outline: as §1
# [44] = molecular target: Neu5Ac(a2-8)Neu5Ac(a2-8)Neu5Ac(a2-3)Gal(b1-4)Glc
# Outline: as §1
# Neu5Gc(a2-6)GalNAc = molecular target: Neu5Gc(a2-6)GalNAc
# Outline: as §1
binder,measurement,setting,value
B1,glycan array binding signal (z-score),[1],-0.16
same,glycan array binding signal (z-score),[2],-0.09
same,glycan array binding signal (z-score),[3],-0.19
same,glycan array binding signal (z-score),[4],-0.145
same,glycan array binding signal (z-score),[5],-0.168
same,glycan array binding signal (z-score),[6],1.61
same,glycan array binding signal (z-score),[7],-0.123
same,glycan array binding signal (z-score),[8],-0.221
same,glycan array binding signal (z-score),[9],-0.194
same,glycan array binding signal (z-score),[10],-0.171
same,glycan array binding signal (z-score),Gal(a1-2)Gal,-0.221
same,glycan array binding signal (z-score),Gal(a1-3)Gal(b1-3)GlcNAc,-0.192
same,glycan array binding signal (z-score),[11],1.41
same,glycan array binding signal (z-score),[12],-0.243
same,glycan array binding signal (z-score),[13],0.1
same,glycan array binding signal (z-score),[14],-0.198
same,glycan array binding signal (z-score),[15],-0.211
same,glycan array binding signal (z-score),[16],0.128
same,glycan array binding signal (z-score),[17],-0.121
same,glycan array binding signal (z-score),[18],-0.227
same,glycan array binding signal (z-score),[19],-0.238
same,glycan array binding signal (z-score),[20],0.189
same,glycan array binding signal (z-score),GalNAc(a1-3)Gal,-0.219
same,glycan array binding signal (z-score),GalNAc(a1-3)GalNAc,-0.252
same,glycan array binding signal (z-score),[21],-0.214
same,glycan array binding signal (z-score),[22],-0.211
same,glycan array binding signal (z-score),[23],-0.064
same,glycan array binding signal (z-score),[24],-0.204
same,glycan array binding signal (z-score),[25],-0.168
same,glycan array binding signal (z-score),Kdn(a2-3)Gal(b1-4)Glc,-0.177
same,glycan array binding signal (z-score),[26],8.7
same,glycan array binding signal (z-score),[27],8.39
same,glycan array binding signal (z-score),Man(a1-2)Man(a1-3)Man,7.22
same,glycan array binding signal (z-score),[28],8.35
same,glycan array binding signal (z-score),[29],10.5
same,glycan array binding signal (z-score),[30],5.81
same,glycan array binding signal (z-score),[31],9.42
same,glycan array binding signal (z-score),[32],6.36
same,glycan array binding signal (z-score),[33],3.98
same,glycan array binding signal (z-score),[34],0.053
same,glycan array binding signal (z-score),[35],0.044
same,glycan array binding signal (z-score),[36],-0.212
same,glycan array binding signal (z-score),[37],-0.177
same,glycan array binding signal (z-score),[38],-0.218
same,glycan array binding signal (z-score),[39],-0.235
same,glycan array binding signal (z-score),[40],-0.208
same,glycan array binding signal (z-score),[41],-0.216
same,glycan array binding signal (z-score),[42],-0.108
same,glycan array binding signal (z-score),[43],-0.172
same,glycan array binding signal (z-score),[44],-0.226
same,glycan array binding signal (z-score),Neu5Gc(a2-6)GalNAc,-0.18
